Results on 11 molecules are retold here after paper PMC5540273 (PLoS ONE, 2017).

Molecules are shown by their SMILES.
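Also: KINOMEscan kinase panel screen.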

The test deals with T1, CTK.
T1 construct: gene MATK
Particulars: concentration: 1 μM, replicates: in singlicate; n = 1.
For `CN(C)S(=O)(=O)c1cc(-c2ccc3nccc(-c4cccc(S(N)(=O)=O)c4)c3c2)cnc1N` [GSK1669921], the “%Inh” value stood at 12%.

Regarding `CCS(=O)(=O)c1ccc(OC)c(Nc2nccc(-c3c(-c4cccc(NC(=O)c5c(F)cccc5F)c4)nn4ncccc34)n2)c1` [GSK326180], the “%Inh” value is 0%.

As for `COc1cc(Nc2nccc(N3CCC(NC(=O)c4cc5ccccc5s4)C3)n2)cc(OC)c1OC` (centres unmarked) [GSK1379760], the “%Inh” value turned out to be 0%.

As for `Cc1ccc(F)c(C(=O)Nc2cccc(-c3nn4ccccc4c3-c3ccnc(Nc4cccc(F)c4)n3)c2)c1F` [GSK361061], the “%Inh” value is 27%.

For the molecule `Clc1ccc(-c2nn3ncccc3c2-c2ccnc(Nc3ccc4c(c3)OCCO4)n2)cc1` [GW829116], the “%Inh” value turned out to be 36%.

Take `CCCCc1nn2ncccc2c1-c1ccnc(Nc2ccc(N3CCN(C)CC3)cc2)n1` [GW684941]: the “%Inh” value was 13%.

In the case of `CCn1c(-c2nonc2N)nc2c(C#CC(C)(C)O)ncc(OCCCCN)c21.O=C(O)C(F)(F)F.O=C(O)C(F)(F)F` [GSK507274], the “%Inh” value is reported as 2%.

As to `O=C(NC1CCN(c2ccnc(Nc3ccc(F)cc3)n2)C1)c1cc2ccccc2s1` (centres unmarked) [GSK1379716], the “%Inh” value was 0%.

With `COc1cc2c(cc1OCCN1CCNCC1)ncc1c3ccc(C#N)cc3[nH]c21`, the “%Inh” value is 15%.

`COc1cc(Nc2nccc(N3CCC(NC(=O)Nc4cccc(C(C)=O)c4)C3)n2)cc(OC)c1OC` (centres unmarked) [GSK1379753]: the “%Inh” value is given as 0%.

Take `O=C(Nc1cccc(-c2nn3ccccc3c2-c2ccnc(Nc3cccc(C(F)(F)F)c3)n2)c1)c1c(F)cccc1F` [GSK292658]: the “%Inh” value came to 14%.
